# Measurements taken from PMC4336329 (PLoS ONE, 2015).
# Hit rate of the full screen: of about 310,000 compounds, about 14,000 (4.5%) showed an effect of 50% or more. The effect is printed as a negative number. The sample holds strong results, similar compounds and a random draw of the others, so the mix is not that of the screen.
# Target: human ether-à-go-go-related gene (hERG) potassium channel (human, UniProt Q12809)
# Assay: primary screen, population patch clamp on CHO cells stably expressing hERG; higher = less effect of the substance
# 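Further: peak tail current of the secondary pulse compared with the same well before compound.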
# Sequence of human ether-à-go-go-related gene (hERG) potassium channel (Q12809 whole entry, looked up): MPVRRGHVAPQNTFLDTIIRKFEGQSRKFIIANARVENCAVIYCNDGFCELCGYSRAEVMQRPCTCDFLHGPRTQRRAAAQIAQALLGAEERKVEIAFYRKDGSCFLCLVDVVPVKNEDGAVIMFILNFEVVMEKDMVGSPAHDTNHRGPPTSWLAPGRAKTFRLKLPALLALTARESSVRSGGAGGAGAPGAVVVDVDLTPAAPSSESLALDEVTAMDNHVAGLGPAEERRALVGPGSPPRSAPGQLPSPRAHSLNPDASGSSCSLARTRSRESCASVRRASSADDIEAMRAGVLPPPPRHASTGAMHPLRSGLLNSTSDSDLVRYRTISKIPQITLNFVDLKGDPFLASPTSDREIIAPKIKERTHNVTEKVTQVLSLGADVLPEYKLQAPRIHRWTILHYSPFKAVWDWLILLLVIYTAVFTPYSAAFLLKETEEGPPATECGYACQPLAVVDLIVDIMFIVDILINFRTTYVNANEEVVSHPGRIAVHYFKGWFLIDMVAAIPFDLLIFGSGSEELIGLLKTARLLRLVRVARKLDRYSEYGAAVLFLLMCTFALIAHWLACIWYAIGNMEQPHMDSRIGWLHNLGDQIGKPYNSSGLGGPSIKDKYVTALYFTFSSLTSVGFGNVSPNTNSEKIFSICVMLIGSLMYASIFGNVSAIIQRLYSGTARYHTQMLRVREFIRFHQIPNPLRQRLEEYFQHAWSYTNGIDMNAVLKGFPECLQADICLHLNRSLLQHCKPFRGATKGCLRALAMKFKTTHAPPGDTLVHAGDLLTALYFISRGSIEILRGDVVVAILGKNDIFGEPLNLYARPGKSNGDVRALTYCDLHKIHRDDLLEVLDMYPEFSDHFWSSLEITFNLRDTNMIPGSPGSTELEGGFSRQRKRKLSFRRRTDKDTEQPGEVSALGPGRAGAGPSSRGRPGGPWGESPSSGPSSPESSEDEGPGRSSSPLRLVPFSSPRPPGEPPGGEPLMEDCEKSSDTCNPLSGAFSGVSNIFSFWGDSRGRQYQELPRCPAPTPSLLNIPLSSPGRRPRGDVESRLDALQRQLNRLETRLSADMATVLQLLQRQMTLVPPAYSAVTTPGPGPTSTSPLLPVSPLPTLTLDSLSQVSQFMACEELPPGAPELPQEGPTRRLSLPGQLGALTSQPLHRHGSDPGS
row,SMILES,"hERG current change (%, negative = inhibition) at 10uM [%]"
1,Nc1nc(CSc2ncn[nH]2)nc(Nc2ccc(F)cc2)n1,6.74
2,Cc1ccc(OCCNC(=O)c2ccccc2O)cc1,8.04
3,c1ccc2c3c([nH]c2c1)-c1[nH]ncc1CC3,1.38
4,O=C(Cc1csc(-c2ccccc2)n1)NCc1ccco1,-1.66
5,COc1cc(NS(=O)(=O)c2ccc(NC(=S)NC(=O)c3ccco3)cc2)ncn1,20.4
6,O=C(OCC(=O)N1CCc2ccccc2C1)c1ccc(Cl)c([N+](=O)[O-])c1,-20.7
7,Cc1nn(C)c(C)c1S(=O)(=O)N(CC(=O)NCCN1CCOCC1)c1ccc(C(C)C)cc1,-2.41
8,CCCN1CCN(C(c2cc3cc(OCC)ccc3[nH]c2=O)c2nnnn2C2CCCCC2)CC1 (centres unmarked),-46.4
9,Cc1ccc(/C=C(\NC(=O)c2ccccc2)C(=O)NCCc2ccccn2)o1,-12.8
10,CN(Cc1ccccc1Br)C(=O)CN1C(=O)NC2(CCCCCC2)C1=O,-11.1
11,O=C1CCc2cc(S(=O)(=O)N3CCC(C(=O)NCc4ccccc4Cl)CC3)ccc2N1,4.83
12,NNC(=O)CN1C(c2ccccc2)=Nc2ccc(Br)cc2C1c1ccccc1 (centres unmarked),-20
13,COC(=O)c1c(NC(C)=O)sc(C(=O)Nc2ccccc2OC)c1C,16.2
14,CC(NC(=O)CCNC(=O)c1ccco1)c1ccc(F)cc1 (centres unmarked),12.3
15,COc1cc2ccccc2cc1C(=O)OCC(=O)N(C)c1c(N)n(Cc2ccccc2)c(=O)[nH]c1=O,3.29
16,CCOC(=O)c1cccc(NC(=O)/C=C/c2cccc([N+](=O)[O-])c2)c1,-15.4
17,CCCCN(CC)CCNC(=S)Nc1ccc2nc(N3CCN(C)CC3)cc(C)c2c1,-0.781
18,COC(=O)c1ccc(CN2CCCC(CCC(=O)NCc3ccc(C)o3)C2)cc1 (centres unmarked),-67.5
19,Cc1ccc(N(CC(O)CON=C2c3ccccc3-c3ccccc32)S(C)(=O)=O)cc1 (centres unmarked),15.5
20,O=C(O)CCc1ccc(-c2ccc(F)cc2)n1NC(=O)c1ccco1,8.01
21,CCn1cc(C(=O)NC2CCCCCC2)c(=O)c2ccc(C)nc21,-4.88
22,CN(CC(=O)Nc1ccc(Cl)cc1)C(=O)c1ccc(-n2cncn2)c([N+](=O)[O-])c1,-70.3
23,NN/C(=C\[N+](=O)[O-])Nc1ccc(Cl)cc1,13.6

row,SMILES,"hERG current change (%, negative = inhibition) at 10uM [%]"
1,Cc1ccc2[nH]c(=O)c(CN(CC3CCCO3)C(=S)Nc3ccccc3)cc2c1 (centres unmarked),-8.2
2,CCOc1cccc2sc(N(CCCN(C)C)C(=O)Cc3ccccc3)nc12.Cl,-80.2
3,Cc1onc(-c2ccccc2)c1C(=O)Nc1sc2c(c1C#N)CCC2,1.63
4,O=C(O)C1(NS(=O)(=O)c2ccc(F)c(Cl)c2)CCCCC1,7.65
5,N#Cc1c(C(F)(F)F)cc(-c2ccccc2)n(N)c1=O,13.9
6,O=C(NC1CCN(Cc2ccccc2)CC1)C1CCN(S(=O)(=O)c2ccc(Cl)cc2)CC1,-73.2
7,CN(C)C(=O)CSc1nc2ccccc2n1Cc1ccccc1,-11.8
8,CC(Oc1ccc(C#N)cc1)C(=O)NC1CCCC1 (centres unmarked),-12.9
9,COc1cc(CN2CCCC(CO)(Cc3ccccc3)C2)ccc1O (centres unmarked),-17.6
10,Cl.OC1(c2ccc3ccccc3c2)CCN(Cc2ccccc2)C1 (centres unmarked),-57.1
11,CCC1CCCCN1CCCNC(=O)c1ccc(CS(=O)(=O)c2ccccc2OC)o1 (centres unmarked),6.46
12,COc1ccc(C(c2nnnn2Cc2ccccc2)N2CCN(C(=O)c3ccco3)CC2)cc1OC.Cl (centres unmarked),-19.9
13,COc1ccc(CN2CCCC(CNC(=O)c3ccc(F)cc3)C2)c(C)c1C (centres unmarked),-75.5
14,Cc1ccc(-n2c(=O)[nH]cc(C(=O)Nc3ccc4c(c3)OCCO4)c2=O)cc1,18.3
15,O=c1[nH]c(CSc2nnc(-c3ccncc3)n2Cc2ccco2)nc2ccccc12,-58.2
16,Cc1nnc(SCC(=O)Nc2cccc(N)c2)n1-c1ccccc1,-10.1
17,OC1(c2ccccc2)CN(c2ccccc2)C2=[N+]1CCS2.[Br-] (centres unmarked),-28.1
18,Cc1cc(Cl)c(OCCCn2cncn2)c(Br)c1,-14.1
19,CCn1cc(CN2CCCC(C(=O)c3sccc3C)C2)cn1 (centres unmarked),-27.3
20,NC(N)=NCCCC(NC(=O)c1ccccc1)C(=O)Nc1ccc2ccccc2c1 (centres unmarked),12.5
21,CCOc1ccc(N2C(=O)C3C(c4ccc(O)cc4)NC(CCSC)(C(=O)OC)C3C2=O)cc1 (centres unmarked),-12.3
22,O=C(CSc1ncccc1C(=O)O)c1ccccc1,6.47
23,C[C@]12CC[C@@H]3c4ccc(O)cc4[C@@H](O)C[C@H]3[C@@H]1CC[C@@H]2O,10.4

row,SMILES,"hERG current change (%, negative = inhibition) at 10uM [%]"
1,c1ccc(CNc2nc(-c3cccnc3)nc3ccccc23)cc1,-23.4
2,COc1ccccc1-n1cc([C@@H]2C[C@H]3CN(c4ccccc4)C(=O)[C@]34CCCN24)cn1,-17.1
3,CCCn1c(NC(=O)CCS(=O)(=O)c2ccc(C)cc2)nc2ccccc21,-24.2
4,CCOC(=O)CC(=O)NC1(Cc2ccc(O)cc2)CCCCC1,1.06
5,Cl.O=C(COc1ccc(Cl)cc1)N1CCN(Cc2ccc3c(c2)OCO3)CC1,-48.2
6,CCOC(=O)C1CCN(C(=O)c2sc3nc(-c4ccc(F)cc4)cn3c2C)CC1,-60.5
7,O=C(/C=C/c1ccccc1)N1CCN(c2ccccn2)CC1,-42.8
8,COc1ccc(CNCCNC(=O)c2nonc2N)cc1OC.Cl,-24.8
9,CCN(Cc1ccccc1)C(=O)c1ccc(CS(=O)c2ccccc2C)o1 (centres unmarked),-43.9
10,CC(NC(=O)c1cc2cc(Cl)ccc2oc1=N)c1ccccc1 (centres unmarked),7.55
11,C[n+]1ccccc1/C=C1\Sc2ccccc2N1CCO.[I-],-2.79
12,COc1ccc(-c2cc(-c3ccccc3)n3ncnc3n2)cc1,-60.9
13,COc1ccc(C)cc1NC(=O)CN1CCN(S(=O)(=O)c2ccc(F)cc2)CC1,7.19
14,O=c1cc(CN2CCN(Cc3ccccc3)CC2)c2ccc(O)c(O)c2o1,-65.8
15,COc1cccc(C(=O)NC2CCN(CC(=O)NCc3ccccc3OC)CC2)c1,-10.7
16,CN(CC(=O)Nc1ccc(S(N)(=O)=O)cc1)C1CCCCC1,-1.84
17,O=C(NCc1ccc(F)cc1)C1CCCN1S(=O)(=O)c1ccccc1C(F)(F)F (centres unmarked),-13.4
18,CC1CCN(CCCCOc2ccc(C(C)(C)C)cc2)CC1.O=C(O)C(=O)O,-59.6
19,Cc1ccc(NC(=O)Cc2ccccc2Cl)cc1S(=O)(=O)N(C)C,0.299
20,CC(C)CCNC(=O)CCn1nc(-c2ccc(Cl)cc2)ccc1=O,-54.6
21,Cn1c(SCC(=O)N2CCN(c3ccccc3)CC2)nnc1-c1c[nH]c2ccccc12,-50.5
22,CN(CC(=O)Nc1ccc(OC(F)(F)F)cc1)C(=O)C1CCC1,-1.21
23,CCCC(=O)NC1CCCc2c1cnn2-c1ccc(C)c(C)c1 (centres unmarked),-72

row,SMILES,"hERG current change (%, negative = inhibition) at 10uM [%]"
1,CCn1c(SCC(=O)Nc2sc3c(c2C#N)CCCC3)nnc1-c1ccncc1,-63.5
2,CCOc1ccc(N/C(N)=N/c2nc(C)cc(C)n2)cc1,-46.5
3,CCC(=O)c1ccc(OCC(O)CNCc2ccc(F)cc2)cc1 (centres unmarked),-52.2
4,O=C(CSc1nccc(=O)[nH]1)N1N=C2/C(=C/c3ccco3)CCCC2C1c1ccco1 (centres unmarked),17.4
5,Cc1ccc(-c2nc(C(F)(F)F)cc(=O)[nH]2)cc1,12.7
6,Cc1sc2nc(SCC(=O)N3CCN(CCO)CC3)n(-c3ccccc3)c(=O)c2c1C,-3.7
7,CCOc1ccccc1N1CCN(C(=O)CNC(=O)c2ccc(OC)c(OC)c2)CC1,11.9
8,COc1cc(CC(=O)OCC(=O)Nc2cc([N+](=O)[O-])ccc2Cl)cc(OC)c1OC,-50
9,Nc1nc2ccccc2n1CCOc1ccc(Br)cc1,-61.2
10,CCOC(=O)CNC(=O)Nc1ccccc1C(=O)OC,15.1
11,COC(=O)c1c(C(=O)OC)c(-c2ccc(OC)cc2)n2c1CS(=O)C2 (centres unmarked),10.1
12,CCOC(=O)c1c(CSc2ccccc2)oc2cc(Br)c(O)c(CN(C)C)c12.Cl,8.53
13,COc1ccccc1/C=C1/C(=O)N(c2ccc([N+](=O)[O-])cc2)N=C1C,12.7
14,COc1ccc(CCN(Cc2nc(-c3ccccc3)no2)Cc2nc(-c3ccccc3)no2)cc1OC,-3.37
15,O=C(NCc1ccccc1Cl)C1CCN(S(=O)(=O)c2cccs2)CC1,-63.4
16,COc1cc(C(=O)N/N=C(\C)Cn2nc([N+](=O)[O-])cc2C)ccc1O,-21.1
17,Clc1ccc2nc(-c3ccc(Br)s3)cn2c1,8.14
18,COc1ccc(NC(=O)CN2CCC(C(=O)c3ccc(C)cc3)CC2)c(OC)c1,-29.8
19,O=C(Nc1ccc(N2CCOCC2)c(Cl)c1)c1ccccc1F,3.56
20,CC1CCc2sc(C(=O)N3CCC(C(N)=O)CC3)cc2C1 (centres unmarked),5.36
